ChEMBL document CHEMBL4513216, “Probing the Open Global Health Chemical Diversity Library for Multistage-Active Starting Points for Next-Generation Antimalarials” (ACS Infect Dis, 2020)
In all, about 69,000 compounds went through this assay and about 8,600 (12%) showed an effect of 50% or more. The full list was thinned out, with strong results kept by preference.

These compounds were tested on Plasmodium berghei (assay: Screen against P. berghei liver stage (PbLuc), transformed with Luciferase, at 10uM). Conditions: tested at 10 uM.
Format: functional, HepG2
Nc1nc2c(c(NCC(c3cccnc3)N3CCOCC3)n1)CCCC2 (stereo not drawn) showed an INHIBITION of -21.3%. CC(C)c1nccn1-c1cccc(C2CCCN(C3CCCC3)C2)n1 (stereo not drawn) gave an INHIBITION of 35.3%. COCCN(C)C[C@@H]1CN(c2cc(C)nc3ccccc23)C[C@@H]1CO was tested, and the INHIBITION was -34.8%. CCOCCNC(=O)c1ccc(OC)cc1I was tested, and the INHIBITION was 14.4%. For Cc1ccc(CN(C)C(C(=O)O)c2ccc3c(c2)OCO3)o1 (stereo not drawn), the INHIBITION was 8.51%. In the case of CC(=O)N1CCC(c2noc(C3CCC(=O)N3)n2)CC1 (stereo not drawn), the INHIBITION is reported as 18.4%. c1ccc2c(N3CCCCC3Cn3cccn3)ncnc2c1 (stereo not drawn) showed an INHIBITION of 11.575%. Work on CN(Cc1ccc(F)cc1)S(=O)(=O)N1CCOCC1 yielded an INHIBITION of -8.005%. Cc1ccc(CNCC(C)Oc2ccccn2)cc1 (stereo not drawn) was tested, and the INHIBITION was -6.11%. COCCCC1CCCCN1S(=O)(=O)c1cccc(C#N)c1 (stereo not drawn) showed an INHIBITION of -41.8%. Compound CC(C)C(=O)NCC(=O)N1CCC2(CC1)c1ccccc1[C@@H](N)[C@@H]2O has an INHIBITION of -26.1%. For O=C(c1n[nH]c2c1CCC2)N1CCCC1c1nc(-c2ccccc2)no1 (stereo not drawn), the INHIBITION was -68.4%. O=C1OCCCN1Cc1nc(-c2ccncc2)no1 was tested, and the INHIBITION was 36.5%. In the case of O=C(NCc1ccc(Cl)cc1)N1CCN(CC(O)C2CC2)CC1 (stereo not drawn), the INHIBITION is reported as 25.9%. For O=C(O)C1(n2ccnc2)CCN(Cc2cc3ccccc3o2)CC1, the INHIBITION was 30.9%. COc1cc2ncn(Cc3ncc[nH]3)c(=O)c2cc1OC gave an INHIBITION of 64.1%. With Cc1ccc(Br)c(S(=O)(=O)NCc2ccnn2C)c1 the INHIBITION was -24.4%. Cc1cnn(C2CCCN(C(=O)Cc3ccc4c(c3)CCO4)C2)c1 (stereo not drawn) gave an INHIBITION of 31.8%. Work on COC(=O)c1cccc(CNC(=O)CC(F)(F)F)c1 yielded an INHIBITION of 51.4%. COc1nc2c(cc1C(=O)NC(C)Cc1cnccn1)CCC2 (stereo not drawn) was tested, and the INHIBITION was -40.5%. Clc1cccc(N2CCC(NCc3ncc[nH]3)C2)c1 (stereo not drawn) was tested, and the INHIBITION was 34.1%. Cc1cc(CNC2CCCN(c3cccnn3)C2)no1 (stereo not drawn) gave an INHIBITION of 11.8%. With O=C(CN(Cc1ccco1)C1CC1)N1CCCCCC1 the INHIBITION was -8.11%. COc1ccnc(CN2CCC(O)(c3ccc(C)cn3)CC2)c1OC was tested, and the INHIBITION was -23.4%. With COCc1nc2cc(NCc3scnc3C)ccc2o1 the INHIBITION was 70.5%. Work on CCc1nc(NCCc2c(C)nn(CC)c2C)c2cnn(C)c2n1 yielded an INHIBITION of 65.7%. COc1ccc(OC)c(C(O)CN2CCN(c3cccc(C)c3)CC2)c1 (stereo not drawn) showed an INHIBITION of 34.5%. Compound CCC(C)c1ccc(NC(=O)C2CCN(C(=O)N(C)C)CC2)cc1 (stereo not drawn) has an INHIBITION of 76.9%. With CC(C)CN1CCC(NC(C)c2ccccc2-n2cccn2)CC1 (stereo not drawn) the INHIBITION was 89.1%. Work on Cc1ncc(C(=O)NCCNC(=O)c2ccccc2)s1 yielded an INHIBITION of 0.411%. With CNC(=O)c1cccc(CCNS(C)(=O)=O)c1 the INHIBITION was 21.3%. For Cc1ccc(CN2CC[C@H]3CO[C@H](CN(C)Cc4ccco4)[C@H]3C2)s1, the INHIBITION was 18.7%. In the case of O=C(Nc1ccc2c(c1)OCO2)N1CCN(CCc2ccccc2)CC1, the INHIBITION is reported as 60.9%. For CN1CCc2c(C#N)c(NCc3ccncc3)n3cnnc3c2C1, the INHIBITION was 10.1%. With N#CC1(C(=O)N2C[C@@H]3CC[C@H]2CN(Cc2ccncc2)C3)CCOCC1 the INHIBITION was 26.5%. O=C(c1ccccn1)N1CCOC2(COCCN(Cc3cc[nH]n3)C2)C1 (stereo not drawn) gave an INHIBITION of -95.7%. Work on CN(C)CC1(O)CCCN(C(=O)Cn2ccc3ccccc32)CC1 (stereo not drawn) yielded an INHIBITION of 89.9%. CCn1ncc2c1C(COC)CN(Cc1ccc(OC)cc1)C2 (stereo not drawn) was tested, and the INHIBITION was 42.1%. With CC(C)Oc1ccc(Cl)c(C(=O)N2CCN(CCO)CC2)n1 the INHIBITION was 33.3%. In the case of CN(C)c1nc2c(c(N3CCCC4(CC3)CNC(=O)O4)n1)CCCC2 (stereo not drawn), the INHIBITION is reported as -26.8%. Cc1ccc(C(C(=O)NC(C)(C)CN2CCCC2)N(C)C)cc1 (stereo not drawn) was tested, and the INHIBITION was 35.7%. c1cnn(CCCO[C@@H]2CC[C@H]3[C@H]2OCCN3CC2CC2)c1 gave an INHIBITION of 53%. With CSc1nccc(N2CCC(NCCN3CCOCC3)CC2)n1 the INHIBITION was 53.6%. Cc1noc(C)c1CN1CCC2(CC1)CC(Oc1cccnc1)C2 gave an INHIBITION of 30.5%. For COc1ccc(CNCc2c(C)nc3sc(C)cn23)c(OC)c1OC, the INHIBITION was 64.6%. COC(=O)NCC(=O)N1CCC(c2cc3ccccc3[nH]2)CC1 gave an INHIBITION of 62.9%. Compound Cc1ccc(CN2CC[C@@H](N3CCOCC3)[C@@H]2Cc2cccnc2)o1 has an INHIBITION of 12.1%. With Cc1nnc(N2C[C@@H](Oc3ccccn3)[C@H]3OCCC[C@H]32)s1 the INHIBITION was -23.8%. Compound Cc1ccc(NC(=O)c2cc3c(=O)n(C)c(=O)n(C)c3nc2C)cc1Cl has an INHIBITION of -6.83%. In the case of O=C1CCN(C(=O)c2ncoc2-c2ccco2)c2ncccc2N1, the INHIBITION is reported as 15.1%. Work on CCNc1nc(C)c(C(=O)N2CCN(c3ncccc3C)CC2)s1 yielded an INHIBITION of -11.2%. Compound CN(CC1(C)COC1)C(=O)c1cc(-c2ccnn2C)nc2ccccc12 has an INHIBITION of 1.9%. Compound CCCc1noc(CN(C)Cc2ccc3c(c2)OCO3)n1 has an INHIBITION of 19.3%. Work on CN1CC(=O)N(c2ccccc2)CC12CCN(CC1CCOCC1)C2 (stereo not drawn) yielded an INHIBITION of -11.2%. Work on CCOC(=O)CCn1cnc2onc(-c3cc(OC)ccc3Cl)c2c1=O yielded an INHIBITION of -8.07%. With CCN(CC)C1CCN(C(=O)NCc2cccc(-n3cccn3)c2)C1 (stereo not drawn) the INHIBITION was 27%. Work on CC(C)(C)c1c[nH]c([C@@H]2COCCN2C2CCC2)n1 yielded an INHIBITION of 23%. Work on Cc1[nH]nc(CCC(=O)NCC2CCN(C3CCCCC3)C2)c1C (stereo not drawn) yielded an INHIBITION of -57.5%. COCC(=O)N1CCN(c2cc(C)nc(C3CCCN3C(C)=O)c2)CC1 (stereo not drawn) was tested, and the INHIBITION was 32.3%. CCC1CN(C)c2ccccc2CN1C(=O)CCn1cncn1 (stereo not drawn) showed an INHIBITION of 44%. Work on O=C(c1ccc(S(=O)(=O)N2CCNCC2)cc1)N1CCCC(O)C1 (stereo not drawn) yielded an INHIBITION of 13.3%. In the case of Cc1noc([C@H]2CC[C@@H]3[C@@H](CCN3S(C)(=O)=O)O2)n1, the INHIBITION is reported as 7.12%. Clc1ccc(C2(CNC3=NCCN3)CC2)cc1 was tested, and the INHIBITION was 56.6%.
